Test results from article PMC4336329 (PLoS ONE, 2015).
In all, about 310,000 compounds went through this assay and about 2,200 (0.71%) showed an effect of 50% or more. The effect is printed as a negative number. For the sample, strong results were picked, then their nearest neighbours and some compounds at random.

The compounds below were run against human ether-à-go-go-related gene (hERG) potassium channel (human, UniProt Q12809) (assay: primary screen, population patch clamp on CHO cells stably expressing hERG; higher = less effect of the substance).
Sequence of human ether-à-go-go-related gene (hERG) potassium channel (Q12809 whole entry, looked up): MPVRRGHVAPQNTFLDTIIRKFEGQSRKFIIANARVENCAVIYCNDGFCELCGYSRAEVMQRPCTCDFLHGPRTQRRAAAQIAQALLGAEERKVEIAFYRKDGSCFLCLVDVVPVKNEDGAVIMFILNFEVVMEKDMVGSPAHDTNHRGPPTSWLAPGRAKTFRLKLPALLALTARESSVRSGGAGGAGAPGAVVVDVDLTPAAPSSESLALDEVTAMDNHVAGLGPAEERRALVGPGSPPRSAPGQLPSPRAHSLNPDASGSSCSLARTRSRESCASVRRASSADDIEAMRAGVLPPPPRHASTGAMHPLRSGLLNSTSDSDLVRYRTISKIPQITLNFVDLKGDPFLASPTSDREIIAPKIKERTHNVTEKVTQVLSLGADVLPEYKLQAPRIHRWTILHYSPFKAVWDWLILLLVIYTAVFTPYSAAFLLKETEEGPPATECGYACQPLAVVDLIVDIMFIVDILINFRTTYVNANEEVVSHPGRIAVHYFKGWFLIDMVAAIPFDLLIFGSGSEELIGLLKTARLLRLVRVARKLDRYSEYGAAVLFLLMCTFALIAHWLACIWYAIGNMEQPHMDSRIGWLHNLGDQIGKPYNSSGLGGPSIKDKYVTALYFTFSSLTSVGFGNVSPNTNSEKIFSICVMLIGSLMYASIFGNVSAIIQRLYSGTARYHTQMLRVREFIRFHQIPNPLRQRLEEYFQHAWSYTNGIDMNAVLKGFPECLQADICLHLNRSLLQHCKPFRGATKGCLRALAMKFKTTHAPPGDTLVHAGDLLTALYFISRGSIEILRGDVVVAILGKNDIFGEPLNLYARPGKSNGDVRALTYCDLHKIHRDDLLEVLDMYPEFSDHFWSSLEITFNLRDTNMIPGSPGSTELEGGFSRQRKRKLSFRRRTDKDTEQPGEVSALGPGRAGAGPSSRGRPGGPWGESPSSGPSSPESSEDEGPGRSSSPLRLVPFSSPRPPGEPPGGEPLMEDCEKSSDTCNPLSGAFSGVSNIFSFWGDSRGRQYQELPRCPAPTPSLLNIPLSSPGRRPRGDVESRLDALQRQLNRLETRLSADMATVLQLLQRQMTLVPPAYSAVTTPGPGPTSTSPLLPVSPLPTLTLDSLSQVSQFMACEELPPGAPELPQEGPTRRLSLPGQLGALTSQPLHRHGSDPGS

First: CCN1c2ccccc2-c2nc3ccccc3n2C1c1cccs1 (stereo not drawn)
Second: c1ccc(N2CCN(c3nc(-c4cccs4)nc4ccccc34)CC2)cc1
The “hERG current change (%, negative = inhibition) at 1uM” value of the first is higher: 4.28% for the first, 4.12% for the second.

First: COCCn1c(=NC(=O)c2cccs2)sc2cc(NC(C)=O)ccc21
Second: Cc1ccc(S(=O)(=O)N(C)C)cc1NC(=O)COC(=O)C1CCN(S(=O)(=O)c2cccs2)CC1
The “hERG current change (%, negative = inhibition) at 1uM” value of the first is higher: 0.283% for the first, -58.4% for the second.

First: COc1ccc(N2C(=O)C(Cl)=C(Nc3ccccc3OC)C2=O)cc1
Second: COc1cccc2c1OCC/C2=N\NC(=O)COc1ccccc1C
The “hERG current change (%, negative = inhibition) at 1uM” value of the first is higher: 2.56% for the first, -13.9% for the second.

Compared with `O=C(CSc1nnc(-c2ccccn2)n1Cc1ccccc1)Nc1ccc2c(c1)OCO2`, `O=C(Nc1ccc2c(c1)OCO2)C1CC(=O)N(CCc2ccccc2)C1` (stereo not drawn) is lower in “hERG current change (%, negative = inhibition) at 1uM” value: 7.03% for the first, 4.44% for the second.

Going from `CCN(CC)CCCNC(CC(=O)Nc1cccc([N+](=O)[O-])c1)C(=O)O` (stereo not drawn) to `COc1ccc(CNC(=O)C2CC(c3cccc([N+](=O)[O-])c3)=NO2)cc1` (stereo not drawn), the “hERG current change (%, negative = inhibition) at 1uM” value rises from 3.62% to 5.46%.

Compared with `COc1ccccc1C(=O)C1CCCN(C(=O)c2cccc(-n3cccn3)c2)C1` (stereo not drawn), `O=C(O)CCc1ccc(-c2ccccc2)n1-c1cccc(C(=O)O)c1` is higher in “hERG current change (%, negative = inhibition) at 1uM” value: 9.07% for the first, 15.2% for the second.

Going from `Nc1ccc(-n2nnnc2-c2ccco2)cc1` to `c1ccc(CSc2ncnc3c2oc2ccccc23)cc1`, the “hERG current change (%, negative = inhibition) at 1uM” value falls from 11.1% to 9.56%.

First: Cc1ccc(OCC(=O)N2CCN(Cc3ccc([N+](=O)[O-])cc3)CC2)cc1.O=C(O)C(=O)O
Second: Cc1cccc(OCC(=O)N2CCN(Cc3ccc([N+](=O)[O-])cc3)CC2)c1.O=C(O)C(=O)O
The “hERG current change (%, negative = inhibition) at 1uM” value of the first is lower: -85% for the first, -60.5% for the second.

Going from `Cc1cccc(OCC(=O)N2CCN(C(=O)c3ccc([N+](=O)[O-])cc3)CC2)c1` to `Cc1ccc(OCC(=O)N2CCN(C(=O)c3ccc([N+](=O)[O-])cc3)CC2)cc1`, the “hERG current change (%, negative = inhibition) at 1uM” value rises from -38.8% to -19.5%.

Compared with `Cc1cccc(OCC(=O)N2CCN(Cc3ccncc3)CC2)c1.O=C(O)C(=O)O`, `CSc1ccc(CN2CCN(C(=O)COc3ccc(C)cc3)CC2)cc1.O=C(O)C(=O)O` is lower in “hERG current change (%, negative = inhibition) at 1uM” value: 10.2% for the first, -19.3% for the second.

Going from `Cc1cccc(OCC(=O)N2CCN(C(=O)COc3ccc(Cl)cc3)CC2)c1` to `Cc1cccc(OCC(=O)N2CCN(S(C)(=O)=O)CC2)c1`, the “hERG current change (%, negative = inhibition) at 1uM” value rises from -56.6% to 9.87%.

Compared with `Cc1cccc(OCC(=O)N2CCOCC2)c1`, `Cc1ccc(C)c(CN2C(=O)CSc3ccc(C(=O)NCCN4CCOCC4)cc32)c1` is higher in “hERG current change (%, negative = inhibition) at 1uM” value: 17.1% for the first, 20.1% for the second.

Compared with `Cc1ccc(S(=O)(=O)N2CCC(C(=O)OCC(=O)N(CC(C)C)C3CCS(=O)(=O)C3)CC2)cc1C` (stereo not drawn), `Cc1ccc(S(=O)(=O)N(C)C)cc1NC(=O)COC(=O)C1CCCC1` is lower in “hERG current change (%, negative = inhibition) at 1uM” value: 10.8% for the first, -0.454% for the second.

Going from `Nc1n[nH]c2cc(=O)n(-c3cccc(C(F)(F)F)c3)nc12` to `O=C(Nc1ccccc1)C1CCCN1/C=C/C(=O)C(F)(F)F` (stereo not drawn), the “hERG current change (%, negative = inhibition) at 1uM” value falls from 12.3% to 2.92%.

Compared with `O=C(CSc1nc(Cc2ccccc2)nc2ccccc12)Nc1nc2c(s1)CCCC2`, `O=C(CSc1nc2ccccc2c(=O)n1CC1CCCO1)NCc1ccc2c(c1)OCO2` (stereo not drawn) is lower in “hERG current change (%, negative = inhibition) at 1uM” value: 15.9% for the first, 9.71% for the second.

Compared with `Cc1ccc(S(=O)(=O)N(C)C)cc1NC(=O)COC(=O)C1CC1`, `CCOC(=O)N1CCC(N2CCN(c3cc(C)ccc3C)CC2)CC1` is lower in “hERG current change (%, negative = inhibition) at 1uM” value: 17.3% for the first, -32.2% for the second.

Going from `CCC(NS(=O)(=O)c1ccc(C)cc1)C(=O)Nc1ccc(NC(C)=O)cc1` (stereo not drawn) to `N#Cc1ccc(NC(=O)COC(=O)CSc2nnc(-c3ccc(Cl)cc3)o2)cc1`, the “hERG current change (%, negative = inhibition) at 1uM” value rises from -1.54% to 6.91%.

First: CCC(=O)N(Cc1ccc(C)cc1)Cc1cc2cc3c(cc2[nH]c1=O)OCO3
Second: N=c1c(C(=O)NCc2ccc3c(c2)OCO3)cc2c(=O)n3ccccc3nc2n1CC1CCCO1 (stereo not drawn)
The “hERG current change (%, negative = inhibition) at 1uM” value of the first is higher: 0.914% for the first, -84.2% for the second.

First: O=C(NCCS(=O)(=O)N1CCN(c2ccccc2)CC1)C1CC(=O)N(c2ccccc2)C1 (stereo not drawn)
Second: CC(=O)N1CCN(c2nc(-c3cccs3)nc3ccccc23)CC1
The “hERG current change (%, negative = inhibition) at 1uM” value of the first is higher: 18% for the first, -49.4% for the second.

Compared with `Cc1ccc(C)c(CN2C(=O)CSc3ccc(C(=O)N4CCCC4)cc32)c1`, `Cc1ccc(C)c(CN2C(=O)CSc3ccc(C(=O)NCC(C)CN4CCC(C)CC4)cc32)c1` (stereo not drawn) is lower in “hERG current change (%, negative = inhibition) at 1uM” value: 5.65% for the first, -70.4% for the second.

First: CCCN(CC(=O)Nc1ccccc1C)C(=O)C1CCN(c2ncnc3sc(C)c(C)c23)CC1
Second: Cc1sc2ncnc(N3CCC(C(=O)N(C)CC(=O)Nc4ccccc4Cl)CC3)c2c1C
The “hERG current change (%, negative = inhibition) at 1uM” value of the first is lower: -56.5% for the first, -30% for the second.

Going from `Cc1sc2ncnc(N3CCC(C(=O)N(C)CC(=O)Nc4ccccc4Br)CC3)c2c1C` to `CCCN1CCN(c2nc(-c3cccs3)nc3ccccc23)CC1`, the “hERG current change (%, negative = inhibition) at 1uM” value falls from -8.93% to -16.1%.

First: CCN1CCN(c2nc(-c3cccs3)nc3ccccc23)CC1
Second: CN1CCN(c2nc(-c3cccs3)nc3ccccc23)CC1
The “hERG current change (%, negative = inhibition) at 1uM” value of the first is lower: -66.2% for the first, -55% for the second.

Compared with `c1csc(-c2nc(N3CCOCC3)c3ccccc3n2)c1`, `COc1ccc(CNC(=O)c2cc3c(=O)n4ccccc4nc3n(CC3CCCO3)c2=N)cc1` (stereo not drawn) is lower in “hERG current change (%, negative = inhibition) at 1uM” value: 5.11% for the first, -80.4% for the second.

Compared with `COc1ccc(CC(=O)N2CCN(S(=O)(=O)c3cc(Cl)ccc3Cl)CC2)cc1`, `N=c1c(S(=O)(=O)c2ccc(F)cc2)cc2c(=O)n3ccccc3nc2n1CC1CCCO1` (stereo not drawn) is lower in “hERG current change (%, negative = inhibition) at 1uM” value: 14% for the first, -2.33% for the second.

Going from `O=C(NCc1cccnc1)c1ccc(Cl)cc1[N+](=O)[O-]` to `Cc1ccc(CNC(=O)c2cc3c(=O)n4ccccc4nc3n(CC3CCCO3)c2=N)cc1` (stereo not drawn), the “hERG current change (%, negative = inhibition) at 1uM” value falls from 7.05% to -85.7%.

Compared with `N=c1c(C(=O)NCc2ccc(F)cc2)cc2c(=O)n3ccccc3nc2n1CC1CCCO1` (stereo not drawn), `CCOC(=O)c1cc2c(=O)n3ccccc3nc2n(CC2CCCO2)c1=NC(C)=O` (stereo not drawn) is higher in “hERG current change (%, negative = inhibition) at 1uM” value: -85.3% for the first, 16.6% for the second.
